Tests used:
Assay in all cases: log2 ratio of Biotin-Ahx-Ub-VS probe labelling (fragment/DMSO); higher = less target engagement (more negative = stronger competition), active = hit call of the paper (q ≤ 0.05, log2 ratio ≤ -1)
Settings in all cases: compound concentration: 200 uM; treatment time: 3 h
USP34 = USP34 (UniProt Q70CQ2)
How it was run: (§1)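 Using Biotin-Ahx-Ub-VS at 0.5 µM final for 1 h, DUBs were labelled in HEK293T lysate (495 µg per sample) that had first been treated in triplicate with fragment at 200 µM or vehicle for 3 h. NeutrAvidin enrichment, LysC and trypsin digestion and diaPASEF LC-MS/MS followed. Spectronaut label-free quantities were global-median-normalised. Values are average log2 fragment/vehicle ratios by unpaired t-test, using proteins with ≥2 unique peptides.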

USP36 = target: T1, USP36 (UniProt Q9P275)
T1 sequence (whole entry): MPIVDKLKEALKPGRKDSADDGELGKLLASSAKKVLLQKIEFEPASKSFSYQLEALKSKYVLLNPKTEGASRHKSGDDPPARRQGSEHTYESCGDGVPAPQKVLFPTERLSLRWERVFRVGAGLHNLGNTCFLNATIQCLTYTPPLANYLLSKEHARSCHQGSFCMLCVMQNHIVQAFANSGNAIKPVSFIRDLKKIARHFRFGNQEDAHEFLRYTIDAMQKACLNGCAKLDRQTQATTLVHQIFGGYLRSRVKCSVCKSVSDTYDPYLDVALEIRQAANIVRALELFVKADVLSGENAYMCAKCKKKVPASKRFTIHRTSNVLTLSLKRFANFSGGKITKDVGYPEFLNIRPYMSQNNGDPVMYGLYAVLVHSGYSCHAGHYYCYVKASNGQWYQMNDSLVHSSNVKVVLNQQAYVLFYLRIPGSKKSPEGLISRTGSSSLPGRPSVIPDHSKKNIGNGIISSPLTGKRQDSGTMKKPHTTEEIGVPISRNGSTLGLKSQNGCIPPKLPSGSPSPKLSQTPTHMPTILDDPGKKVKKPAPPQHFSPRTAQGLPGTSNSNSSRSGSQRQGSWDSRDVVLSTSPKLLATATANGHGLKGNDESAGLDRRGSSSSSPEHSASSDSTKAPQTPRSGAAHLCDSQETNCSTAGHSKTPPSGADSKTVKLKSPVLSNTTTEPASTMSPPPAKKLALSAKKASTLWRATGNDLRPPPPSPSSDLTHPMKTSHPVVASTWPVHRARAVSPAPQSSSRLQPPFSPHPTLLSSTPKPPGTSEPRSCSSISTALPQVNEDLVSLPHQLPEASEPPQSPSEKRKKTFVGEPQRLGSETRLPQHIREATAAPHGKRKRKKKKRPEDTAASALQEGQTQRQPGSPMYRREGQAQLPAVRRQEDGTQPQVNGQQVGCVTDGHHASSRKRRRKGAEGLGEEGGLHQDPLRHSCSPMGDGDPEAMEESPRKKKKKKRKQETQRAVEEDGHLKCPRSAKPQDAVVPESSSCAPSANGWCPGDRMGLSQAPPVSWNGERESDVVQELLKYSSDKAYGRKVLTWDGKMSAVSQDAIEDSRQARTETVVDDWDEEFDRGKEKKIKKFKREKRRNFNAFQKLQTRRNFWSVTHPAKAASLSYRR
How it was run: as §1

USP38 = target: T2, USP38 (UniProt Q8NB14)
T2 sequence (whole entry): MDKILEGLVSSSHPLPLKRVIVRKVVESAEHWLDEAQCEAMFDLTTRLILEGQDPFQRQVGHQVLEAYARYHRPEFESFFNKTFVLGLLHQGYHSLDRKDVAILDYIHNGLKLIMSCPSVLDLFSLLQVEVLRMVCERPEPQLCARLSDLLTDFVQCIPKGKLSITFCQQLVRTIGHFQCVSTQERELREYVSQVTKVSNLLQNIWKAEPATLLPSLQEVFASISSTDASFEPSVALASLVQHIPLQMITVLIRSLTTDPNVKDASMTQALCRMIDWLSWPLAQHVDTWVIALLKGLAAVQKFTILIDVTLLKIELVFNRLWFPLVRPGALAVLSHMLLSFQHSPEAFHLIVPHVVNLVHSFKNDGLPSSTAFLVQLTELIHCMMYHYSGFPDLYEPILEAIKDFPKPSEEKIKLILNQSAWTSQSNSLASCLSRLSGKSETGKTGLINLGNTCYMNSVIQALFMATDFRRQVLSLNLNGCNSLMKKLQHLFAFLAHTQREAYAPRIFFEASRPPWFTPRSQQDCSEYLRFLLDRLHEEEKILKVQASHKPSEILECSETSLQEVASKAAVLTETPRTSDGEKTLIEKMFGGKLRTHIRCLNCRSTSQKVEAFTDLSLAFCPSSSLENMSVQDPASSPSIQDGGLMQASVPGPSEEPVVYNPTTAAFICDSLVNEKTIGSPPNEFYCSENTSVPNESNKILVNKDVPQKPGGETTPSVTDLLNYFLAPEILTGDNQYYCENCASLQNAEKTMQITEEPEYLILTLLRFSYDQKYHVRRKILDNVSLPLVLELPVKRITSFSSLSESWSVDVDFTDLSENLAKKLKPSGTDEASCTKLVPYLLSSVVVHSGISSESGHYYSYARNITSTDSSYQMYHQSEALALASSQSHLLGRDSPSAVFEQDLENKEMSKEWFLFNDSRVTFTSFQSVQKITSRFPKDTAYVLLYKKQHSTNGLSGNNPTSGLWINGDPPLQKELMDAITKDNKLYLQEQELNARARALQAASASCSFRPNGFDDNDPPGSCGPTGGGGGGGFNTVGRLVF
How it was run: as §1

USP39 = target: T3, USP39 (UniProt Q53GS9)
T3 sequence (whole entry): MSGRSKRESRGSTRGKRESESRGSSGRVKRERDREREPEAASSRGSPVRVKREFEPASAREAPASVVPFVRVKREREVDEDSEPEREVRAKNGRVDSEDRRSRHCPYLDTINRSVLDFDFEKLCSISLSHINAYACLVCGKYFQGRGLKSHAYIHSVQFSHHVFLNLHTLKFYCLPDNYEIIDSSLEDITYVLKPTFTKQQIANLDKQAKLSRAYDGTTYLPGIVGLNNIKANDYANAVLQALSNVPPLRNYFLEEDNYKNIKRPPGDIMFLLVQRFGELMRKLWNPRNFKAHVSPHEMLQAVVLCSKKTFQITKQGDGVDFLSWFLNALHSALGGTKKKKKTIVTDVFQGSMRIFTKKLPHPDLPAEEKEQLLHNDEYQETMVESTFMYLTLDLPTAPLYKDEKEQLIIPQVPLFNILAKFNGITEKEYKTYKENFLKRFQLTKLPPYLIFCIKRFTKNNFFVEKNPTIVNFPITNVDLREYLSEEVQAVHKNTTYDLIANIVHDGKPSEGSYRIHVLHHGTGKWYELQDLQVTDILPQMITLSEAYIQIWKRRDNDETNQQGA
How it was run: as §1

USP4 = target: T4, USP4 (UniProt Q13107)
T4 sequence (whole entry): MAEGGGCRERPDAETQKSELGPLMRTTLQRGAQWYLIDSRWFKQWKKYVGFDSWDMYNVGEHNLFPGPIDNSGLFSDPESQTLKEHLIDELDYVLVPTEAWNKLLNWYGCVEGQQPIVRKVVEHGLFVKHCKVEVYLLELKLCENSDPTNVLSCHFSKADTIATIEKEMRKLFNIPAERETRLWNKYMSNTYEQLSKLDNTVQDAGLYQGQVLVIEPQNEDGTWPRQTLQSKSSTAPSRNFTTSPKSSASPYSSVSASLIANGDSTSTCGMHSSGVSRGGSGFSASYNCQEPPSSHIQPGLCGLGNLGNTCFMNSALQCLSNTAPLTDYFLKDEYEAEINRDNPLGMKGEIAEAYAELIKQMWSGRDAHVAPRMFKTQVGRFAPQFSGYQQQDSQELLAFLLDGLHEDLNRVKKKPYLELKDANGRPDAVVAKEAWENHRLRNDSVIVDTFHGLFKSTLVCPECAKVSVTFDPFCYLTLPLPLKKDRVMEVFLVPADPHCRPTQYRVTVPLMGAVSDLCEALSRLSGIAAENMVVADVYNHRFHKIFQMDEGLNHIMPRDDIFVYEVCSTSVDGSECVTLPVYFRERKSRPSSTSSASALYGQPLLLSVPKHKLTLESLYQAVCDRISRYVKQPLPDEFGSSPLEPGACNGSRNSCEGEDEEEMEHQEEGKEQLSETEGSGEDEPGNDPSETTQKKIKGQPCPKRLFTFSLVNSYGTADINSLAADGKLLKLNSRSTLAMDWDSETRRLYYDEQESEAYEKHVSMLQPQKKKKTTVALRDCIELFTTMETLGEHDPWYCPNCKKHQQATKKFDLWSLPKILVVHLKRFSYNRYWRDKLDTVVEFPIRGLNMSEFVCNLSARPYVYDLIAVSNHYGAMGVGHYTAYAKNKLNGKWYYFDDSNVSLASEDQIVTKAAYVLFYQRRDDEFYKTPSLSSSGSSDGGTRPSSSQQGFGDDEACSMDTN
How it was run: as §1

Measured: log2 ratio of Biotin-Ahx-Ub-VS probe labelling

USP34, sequence (Q70CQ2 whole entry, the tested form may be a part): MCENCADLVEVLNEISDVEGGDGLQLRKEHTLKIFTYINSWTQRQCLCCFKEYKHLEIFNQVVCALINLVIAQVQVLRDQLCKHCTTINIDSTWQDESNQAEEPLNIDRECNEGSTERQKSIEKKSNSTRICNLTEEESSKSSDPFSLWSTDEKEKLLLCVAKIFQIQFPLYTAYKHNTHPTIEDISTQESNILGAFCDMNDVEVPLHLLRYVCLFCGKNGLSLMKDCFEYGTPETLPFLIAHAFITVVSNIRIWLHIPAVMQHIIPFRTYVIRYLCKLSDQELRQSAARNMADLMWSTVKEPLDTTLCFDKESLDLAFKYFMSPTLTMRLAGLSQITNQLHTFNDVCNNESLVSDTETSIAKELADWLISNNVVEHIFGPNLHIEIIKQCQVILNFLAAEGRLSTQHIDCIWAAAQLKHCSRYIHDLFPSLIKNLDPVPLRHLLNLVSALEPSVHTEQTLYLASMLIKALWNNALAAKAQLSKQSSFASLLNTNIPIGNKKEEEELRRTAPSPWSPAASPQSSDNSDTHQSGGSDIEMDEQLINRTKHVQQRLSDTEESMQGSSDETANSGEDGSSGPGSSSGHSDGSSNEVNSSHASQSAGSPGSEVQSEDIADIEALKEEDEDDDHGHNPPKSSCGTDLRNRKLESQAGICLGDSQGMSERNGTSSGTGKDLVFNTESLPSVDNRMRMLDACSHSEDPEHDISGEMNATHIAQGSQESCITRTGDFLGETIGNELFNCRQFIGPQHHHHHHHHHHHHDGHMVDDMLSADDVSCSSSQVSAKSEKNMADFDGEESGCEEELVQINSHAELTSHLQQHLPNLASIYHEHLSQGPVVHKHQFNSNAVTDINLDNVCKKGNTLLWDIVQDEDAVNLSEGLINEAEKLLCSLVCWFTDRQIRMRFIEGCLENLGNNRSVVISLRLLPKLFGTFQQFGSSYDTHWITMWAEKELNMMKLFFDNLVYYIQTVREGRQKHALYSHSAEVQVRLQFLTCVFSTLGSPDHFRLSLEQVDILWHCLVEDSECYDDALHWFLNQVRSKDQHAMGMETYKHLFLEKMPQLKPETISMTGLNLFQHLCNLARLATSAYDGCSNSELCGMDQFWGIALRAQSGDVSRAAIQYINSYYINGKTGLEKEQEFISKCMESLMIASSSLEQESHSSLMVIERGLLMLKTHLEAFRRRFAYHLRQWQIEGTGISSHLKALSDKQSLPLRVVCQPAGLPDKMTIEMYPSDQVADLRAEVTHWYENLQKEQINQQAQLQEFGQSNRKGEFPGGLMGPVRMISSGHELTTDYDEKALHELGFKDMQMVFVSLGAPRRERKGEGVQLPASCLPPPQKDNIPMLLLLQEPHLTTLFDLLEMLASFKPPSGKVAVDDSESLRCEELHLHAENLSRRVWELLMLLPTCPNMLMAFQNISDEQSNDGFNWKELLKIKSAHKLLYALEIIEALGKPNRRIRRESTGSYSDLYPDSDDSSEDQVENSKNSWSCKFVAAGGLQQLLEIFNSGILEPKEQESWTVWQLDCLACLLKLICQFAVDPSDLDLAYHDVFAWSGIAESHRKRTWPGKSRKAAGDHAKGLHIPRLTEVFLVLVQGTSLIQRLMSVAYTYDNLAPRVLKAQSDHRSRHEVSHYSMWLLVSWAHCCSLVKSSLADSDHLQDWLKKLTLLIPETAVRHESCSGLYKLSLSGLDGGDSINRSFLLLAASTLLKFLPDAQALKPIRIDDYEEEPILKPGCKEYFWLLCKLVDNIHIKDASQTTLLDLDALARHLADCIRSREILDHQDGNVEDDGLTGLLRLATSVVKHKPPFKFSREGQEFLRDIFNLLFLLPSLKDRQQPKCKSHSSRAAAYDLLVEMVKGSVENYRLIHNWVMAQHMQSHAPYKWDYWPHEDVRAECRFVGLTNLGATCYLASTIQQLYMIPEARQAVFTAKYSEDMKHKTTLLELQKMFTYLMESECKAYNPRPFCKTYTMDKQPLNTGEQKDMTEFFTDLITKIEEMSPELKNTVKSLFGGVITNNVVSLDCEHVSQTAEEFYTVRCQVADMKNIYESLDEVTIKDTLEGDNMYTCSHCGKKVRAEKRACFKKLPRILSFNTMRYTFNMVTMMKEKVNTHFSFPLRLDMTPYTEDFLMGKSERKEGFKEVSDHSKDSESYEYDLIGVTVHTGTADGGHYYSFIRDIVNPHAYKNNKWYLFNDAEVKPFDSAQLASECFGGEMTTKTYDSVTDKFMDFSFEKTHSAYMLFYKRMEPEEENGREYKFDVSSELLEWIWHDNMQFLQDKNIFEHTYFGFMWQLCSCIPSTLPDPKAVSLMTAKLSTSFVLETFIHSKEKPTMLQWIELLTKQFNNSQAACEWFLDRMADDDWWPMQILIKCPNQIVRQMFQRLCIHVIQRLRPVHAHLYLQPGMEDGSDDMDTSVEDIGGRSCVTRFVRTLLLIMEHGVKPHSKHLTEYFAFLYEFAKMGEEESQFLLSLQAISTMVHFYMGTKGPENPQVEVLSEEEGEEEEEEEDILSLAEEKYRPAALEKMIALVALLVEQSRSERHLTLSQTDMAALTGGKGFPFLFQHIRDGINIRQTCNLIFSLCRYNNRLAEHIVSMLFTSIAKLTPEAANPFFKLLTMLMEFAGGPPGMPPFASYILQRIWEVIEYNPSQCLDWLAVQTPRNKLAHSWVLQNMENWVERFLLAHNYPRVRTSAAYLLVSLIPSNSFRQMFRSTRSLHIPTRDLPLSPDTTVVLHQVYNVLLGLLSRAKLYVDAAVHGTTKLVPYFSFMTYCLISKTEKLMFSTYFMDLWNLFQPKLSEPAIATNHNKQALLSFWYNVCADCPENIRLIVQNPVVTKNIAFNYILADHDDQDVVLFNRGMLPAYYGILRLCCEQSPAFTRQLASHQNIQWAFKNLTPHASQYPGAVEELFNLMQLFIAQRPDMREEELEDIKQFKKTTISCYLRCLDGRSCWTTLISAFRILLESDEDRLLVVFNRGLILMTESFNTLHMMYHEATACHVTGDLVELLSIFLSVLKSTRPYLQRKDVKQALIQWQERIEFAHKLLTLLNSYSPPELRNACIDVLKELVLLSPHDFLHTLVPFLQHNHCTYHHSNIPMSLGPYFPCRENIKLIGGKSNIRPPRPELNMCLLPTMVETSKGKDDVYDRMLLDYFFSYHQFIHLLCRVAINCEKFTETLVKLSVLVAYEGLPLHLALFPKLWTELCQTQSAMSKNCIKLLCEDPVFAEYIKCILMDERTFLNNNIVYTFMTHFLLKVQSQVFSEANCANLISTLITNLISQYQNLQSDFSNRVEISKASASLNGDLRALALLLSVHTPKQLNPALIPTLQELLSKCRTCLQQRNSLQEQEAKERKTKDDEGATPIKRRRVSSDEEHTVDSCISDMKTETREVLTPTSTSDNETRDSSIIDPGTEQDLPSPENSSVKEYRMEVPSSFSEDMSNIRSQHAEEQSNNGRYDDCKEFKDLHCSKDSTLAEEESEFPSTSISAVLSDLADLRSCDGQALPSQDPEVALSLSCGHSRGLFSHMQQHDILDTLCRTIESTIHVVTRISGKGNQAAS

O=C(CCl)N1CCC(C(=O)N2CCCC2)CC1
inactive: USP34 -0.0649 | USP36 -0.172 | USP38 -0.135 | USP39 -0.453 | USP4 -0.208
